Screens from PubChem.
Compounds with a hit are over-represented: about 19% of the library has one in this group of screens.
CHX counter = affects cycloheximide protein synthesis inhibition readout, counter-screen. cell reporter, cycloheximide protein synthesis inhibition counterscreen. max response, %. 12% of 300,000 active. AID 2314; in the data active = max response mostly above about 13%, no sharp cut-off; inactive = mostly below about 14%; also: read at 38.3 µM for the half of the compounds with a filed dose
AMA1 RON2 block = inhibitors of Plasmodium falciparum AMA1-RON2 interaction; AlphaScreen AMA1-biotinylated RON2 peptide binding; Potency, µM (doses to about 58.2 µM), actives largely listed as inhibitors; 0.2% of 360,000 active; also: nearly all actives have a fitted effect of over 45% in size
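AMA1 (3D7) with his tag at 25 nM final met compounds first, then biotinylated RON2 peptide at 25 nM; detection used donor plus acceptor beads, 10 µg/mL apiece, read by AlphaScreen after 30 min at room temperature.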
Shiga inhibitor = blocks Shiga toxin action in Vero cells. Vero cells, Shiga toxin protein synthesis inhibition reporter. inhibition, % at 38.7 µM. 9.2% of 290,000 active. AID 2315; in the data active = inhibition mostly above about 28%, no sharp cut-off; inactive = mostly below about 43%
SARS PLP yeast = blocks SARS-CoV papain-like protease in a yeast assay | S. cerevisiae expressing SARS-CoV PLpro, growth rescue | Potency, µM (series often up to 32.9 µM), usual class: activators | 0.19% of 330,000 active | AID 485353; calls by dose curve; also: nearly all actives have a fitted effect of over 55% in size
Pf growth 48h = inhibits P. falciparum growth in the first generation, 48 h | P. falciparum luciferase growth in erythrocytes, 48 h | Potency, µM (highest dose often 28.7 µM), usual class: inhibitors | 5.9% of 310,000 active
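Luciferase-expressing parasites in RBCs, 2% Hct / 0.1% parasitemia final; RPMI 1640 + 0.5% Albumax; 37 C, 5% CO2, one generation; luminescence read-out, lower signal = inhibition.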
Pf growth 96h = P. falciparum growth inhibition at 96 hours; P. falciparum luciferase reporter growth, 96 h; Potency, µM (series often up to 28.7 µM), actives largely listed as inhibitors; 6.9% of 320,000 active; AID 504834
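Two-generation exposure (96 h) targets delayed-death phenotype. Reporter parasites carrying integrated firefly luciferase, in red cells at 2% hematocrit and 0.05% parasitemia final, kept at 37 C, 5% CO2; luminescence loss indicates inhibition.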
Hits are given with their value; 0 = inactive; ? = inconclusive; - = not tested or not shown; [ ] = another dose, or the depositor's remark. Unless noted, calls follow the shape of the dose curve; as a rule, active = well fitted curve in the direction sought with a large enough effect; inconclusive = small, poorly fitted or top-dose-only effect, or another doubt; inactive = no such curve, though single readings can be large; an effect the other way counts as inactive or inconclusive.

SMILES	CHX counter	AMA1 RON2 block	Shiga inhibitor	SARS PLP yeast	Pf growth 48h	Pf growth 96h
COCCSc1ncnc2c1oc1nc3c(cc12)COC(C)(C)C3	23.1	0	0	0	0	0
Cc1cc(C)cc(C(=O)Nn2cnnc2)c1	0	0	0	0	0	0
c1ccc(Nc2ccc(Nc3ccccc3)cc2)cc1	-	16µM	-	0	0	?
COc1ccc(N2C3=C(CC4=C2CCCC4=O)C(=O)CCC3)cc1	0	0	0	0	?	12µM
COc1cc(/C=C2/C(=O)NN(c3cccc(C)c3)C2=O)cc([N+](=O)[O-])c1O	0	0	0	0	0	0
O=C(c1ccc2c3c(cccc13)CC2)C1CCCN(Cc2cccnc2)C1 (stereo not given)	0	?	0	0	1.7µM	?
O=C(c1ccc(F)cc1)N1CCC2(CC1)NCCc1[nH]cnc12	0	0	0	0	0	0
NC(=O)/C(=C\c1cccnc1)NC(=O)c1ccccc1	0	0	0	0	0	0
OC(c1ccccc1)(c1ccccc1)C1CCCN1 (stereo not given)	0	0	0	0	0	0
CCC(=O)NC(=S)Nc1ccc(-c2nc3ccc(C)cc3s2)cc1	39.9	0[2.32 µM]	91.5	0	0	11.7µM
COc1cc(CNCc2ccco2)ccc1OCc1ccccc1	32.8	0	61.4	0	0	0
CC(=O)Nc1cc2c(c(Cl)c1Cl)-c1ccccc1C2=O	-	0	-	-	-	-
C=CCNC(=S)NC(=O)c1ccc(C)c(Br)c1	38	0	100	0	0[5.75 µM]	0
CCOc1ccc(C2=Nc3ccccc3C(c3ccc(N4CCOCC4)cc3)=NN2)cc1	46	0	163	0	?	?
O=[N+]([O-])c1ccccc1Nc1ccccc1	0	10µM	0	0	0	0
CCOCCCNCc1cccc(OCc2ccc(F)cc2)c1	0	0	0	0	?	12µM
CSc1ccccc1NC(=O)NCCCl	0	0	0	0	0	0
O=C(CCN1N=C(c2ccccc2)CCC1=O)NCC1COc2ccccc2O1 (stereo not given)	0	0	0	0	0	0
O=C(Nc1ccccc1)c1ccc(OC(=O)c2ccccc2)cc1	0	0	0	0	0	?
CC(C)(C)NNC(=S)Nc1cccc(F)c1	0	0	0	0	10.4µM	8.28µM
Cc1sc2nc(-c3ccc(Br)cc3)oc(=O)c2c1C	0	0	0	0	0	0
Cc1cccc(Cn2cc(/C=C/[N+](=O)[O-])c3ccccc32)c1	0	0	0	0	3.7µM	0
Cc1c2cnn(CC(=O)N3CCC4(CC3)OCCO4)c(=O)c2c(C)n1Cc1ccccc1Cl	14	0	0	0	0	0
Clc1ccccc1Cc1noc(CN2CCN3CCCC3C2)n1 (stereo not given)	0	0	0	0	?	2.94µM
O=C(Nc1ccc(C(=O)O)cc1)/C(=C\C=C\c1ccccc1)NC(=O)c1ccccc1Br	0	0	0	0	0	0
SMILES	CHX counter	AMA1 RON2 block	Shiga inhibitor	SARS PLP yeast	Pf growth 48h	Pf growth 96h
COc1cc(C(=O)NCc2nnc(SCC(=O)NC3CCCC3)o2)cc(OC)c1OC	0	0	0	0	0	8.28µM
CN1OC[C@@H]2COc3ccc4ccccc4c3[C@@H]21	0	0	0	0	13µM	0
C=CC1CN2CCC1CC2C(OC(C)=O)c1ccnc2ccc(OC)cc12 (stereo not given)	0	0	0	0	0.37µM	0.29µM
O=C(N/N=C/c1cccc(O)c1)c1cc(-c2ccc3c(c2)OCO3)n[nH]1	10	0	0	0	0	0
COc1ccc(OCC(=O)Nc2cccc(NC(=O)c3ccco3)c2)cc1	0	0	0	0	0	0
CC(C)CNC(=O)c1cc(-c2ccc3c(c2)OCO3)on1	39	0	74	0	0	0
Fc1ccc(N/N=C2/CC(c3ccccc3)Oc3ccccc32)c(F)c1 (stereo not given)	26	0	52	0	?	?
Cc1ccsc1C(=O)OCC(=O)c1ccc(OC(F)F)cc1	-	0	-	0	0	0
CCOC(=O)Cc1csc(NC(=O)c2ccc(OC)c(OC)c2)n1	0	0	0	0	0	0
Nc1nonc1-n1nnc(C(=O)N/N=C/c2cccnc2)c1-c1ccccc1	0	0	0	0	?	12µM
O=C(/C=C/c1cccnc1)c1ccc(O)cc1	13	0	0	0	?	0
CCCNC(=O)C1(C)CCN(CCOc2ccc(Cl)cc2)C1 (stereo not given)	-	0	-	-	-	-
COc1ccc(CN2C[C@@H](CO)O[C@@H](n3cnc4c(NC5CCC5)ncnc43)C2)cc1	-	0	-	-	-	-
CCOc1ccc(NC(=O)CC(=O)Nc2ccc(OCC)cc2)cc1	0	0	67	0	-	0
Cc1ccccc1COc1cccc(/C=N/NC(=O)c2nnn(-c3nonc3N)c2C)c1	0	0	0	0	?	0
Cn1c(-c2ccc3ccccc3n2)nc2cnccc21	27	0	49	0	0	0
COCCN1C(=O)/C(=C/c2ccc(Oc3ccc([N+](=O)[O-])cn3)c(OC)c2)SC1=Nc1ccccc1	0	0	0	0	0	1.5µM
CCOC(=O)c1ccc(S(=O)(=O)N2CCN(C(=O)c3ccccn3)CC2)cc1	-	0	-	0	-	-
OCCCNCc1ccc(N(c2ccccc2)c2ccccc2)cc1	0	0	0	0	?	2.3µM
COCCN(C(=O)CCCC(=O)Nc1ccccn1)C(C(=O)NC1CCCCC1)c1ccc(C)cc1 (stereo not given)	0	0	0	0	0	0
COc1ccc(-c2csc(NC(=O)c3ccccc3S(C)(=O)=O)n2)cc1	0	0	0	0	0	0
COC(=O)C1=C(c2cccc(OCc3ccccc3)c2)C[C@@H]2CC[C@H]1N2C(=O)NCc1ccccc1OC	-	0	-	0	7.38µM	?
CCOc1ccc(C(=O)Nc2ccccc2OC(F)F)cc1	0	0	65	0	0	?
CN(C)C(=S)Nc1cccc(F)c1	0	0	0	0	0	0
O=c1c2c(nc3cc(-c4cccc(F)c4)[nH]n13)CCC2	50.7	0	94.8	0	0	0
SMILES	CHX counter	AMA1 RON2 block	Shiga inhibitor	SARS PLP yeast	Pf growth 48h	Pf growth 96h
NC(=O)c1ccc(NC(=O)COC(=O)CC2Sc3ccccc3NC2=O)cc1 (stereo not given)	-	0	-	0	0	0
CC1CC(C)CN(CCCNC(=O)Cn2ncc3c(=O)oc4ccccc4c32)C1 (stereo not given)	0	0	0	0	-	?
COC(=O)C1(C)COP(=O)(Nc2ccc(OC)cc2)OC1 (stereo not given)	-	0	-	-	-	-
Cc1ccc(Nc2nc(-c3sc(NC(=O)c4cccc(Cl)c4)nc3C)cs2)cc1	0	-	0	0	2.3µM	4.1µM
CC(=O)O[C@H]1C[C@H](O[C@H]2[C@@H](O)CC(O[C@H]3[C@@H](O)C[C@H](O[C@H]4CC[C@@]5(C)[C@H](CC[C@@H]6[C@@H]5CC[C@]5(C)[C@@H](C7=CC(=O)OC7)CC[C@]65O)C4)O[C@@H]3C)O[C@@H]2C)O[C@H](C)[C@H]1O[C@@H]1O[C@H](CO)[C@@H](O)[C@H](O)[C@H]1O (stereo not given in full)	-	-	-	-	?	4.8µM
Cc1cc(C)nc(SCC(=O)NC2CCCC2)n1	0	0	0	0	0	0
